Some compounds were tested as several samples or in several runs, with calls that do not always agree. Active and inactive are the calls of the source. How the source made its calls: active means hit-call score of the fitted dose curve at least 0.9, where 1 is the maximum; inactive means score below 0.9.

The source of these data is PubChem BioAssay (EPA / NIEHS).

A short description of one assay: CEETOX_H295R_DOC: CeeTox H295R High-throughput Steroidogenesis Assay for DOC (AID 2283439). The note with it: actives raise or lower the signal. The procedure, abridged:
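Steps: seed H295R, adhere overnight; 10 uM forskolin 48 h; replace with chemical medium (0.1% DMSO) 48 h; collect medium, MTBE extraction, HPLC-MS/MS for DOC. Viability then checked by MTT; cytotoxic chemicals diluted until viability ≥70%.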
With `O=C(c1ccc(OCCN2CCCCC2)cc1)c1c(-c2ccc(O)cc2)sc2cc(O)ccc12`, the call was inactive.

For the compound `C#C[C@]1(O)CC[C@H]2[C@@H]3CCc4cc(O)ccc4[C@H]3CC[C@@]21C`, the outcome was inactive.

For `CCCCCC(=O)O[C@]1(C(C)=O)CC[C@H]2[C@@H]3CCC4=CC(=O)CC[C@]4(C)[C@H]3CC[C@@]21C`, the call was inactive. Regarding `OCCCO`, the result was inactive. Take `c1coc(CNc2ncnc3nc[nH]c23)c1`: the call was inactive. As to `CC=CC(=O)C1=C(C)C=CCC1(C)C`, the call was inactive. As to `CCCCCCCCCCCCN1CCOCC1`, the half-maximal activity concentration (AC50) (in general, the concentration at which the activity in the assay is half-maximal) was 0.549 µM (active). Turning to `CC(=N[Si](C)(C)C)O[Si](C)(C)C`, the result was inactive. Regarding `c1ccc(OCCOc2ccccc2)cc1`, the outcome was inactive. Take `O=C(OCc1ccccc1)c1ccccc1O`: the compound was classed as inactive. Take `COc1ccc2[nH]cc(CCNC(C)=O)c2c1`: the outcome was inactive. On the same count and under the same terms, the result for `CCCc1ccc(O)cc1` reads “inactive”. Regarding `CC/C(=C(\c1ccccc1)c1ccc(OCCN(C)C)cc1)c1ccccc1`, the AC50 was 0.222 µM (active) and the outcome was inactive. As to `CC(=O)c1ccc2ccccc2c1`, the compound was classed as inactive. With `C[C@]12CC[C@@H]3c4ccc(O)cc4CC[C@H]3[C@@H]1CC[C@@H]2O`, the AC50 is 3.8 µM (active). For the compound `O=c1cc(-c2ccc(O)cc2)oc2cc(O)cc(O)c12`, the half-maximal activity concentration (AC50) is 7.72 µM (active). Take `CC(C)(C)c1cccc(O)c1`: the call was inactive.

The next assay is described as follows: CEETOX_H295R_ESTRONE: CeeTox H295R High-throughput Steroidogenesis Assay for Estrone (AID 2283441).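 On AC50: human adrenal H295R cells prestimulated with forskolin for two days.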 Conditions: actives raise or lower the signal. Summed up:
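Estrone secreted into medium quantified by LC-MS/MS after dansyl chloride derivatization, following 48 h chemical exposure (0.1% DMSO final) of forskolin-prestimulated (10 uM, 48 h) H295R cells; gain or loss fitted against DMSO; MTT viability in same wells.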
In the case of `CCCCCC(=O)O[C@]1(C(C)=O)CC[C@H]2[C@@H]3CCC4=CC(=O)CC[C@]4(C)[C@H]3CC[C@@]21C`, the AC50 was 13.2 µM (active). Turning to `OCCCO`, the compound was classed as inactive. On to `CC(=O)C1=C(C)[C@@H]2C[C@@]3(C1)[C@H](C)CC[C@H]3C2(C)C`, for which the outcome was inactive. On to `CCCCCCCCCCCCN1CCOCC1`, for which the outcome was inactive. As for `c1ccc(OCCOc2ccccc2)cc1`, the call was inactive. For the compound `O=C(OCc1ccccc1)c1ccccc1O`, the result was inactive. The same measure, in the same setting: the result for `COc1ccc2[nH]cc(CCNC(C)=O)c2c1` reads “inactive”; that for `CCCc1ccc(O)cc1`, “inactive”; that for `OCC=Cc1ccccc1`, “inactive”. Turning to `CC(=O)c1ccc2ccccc2c1`, the compound was classed as inactive.
